Bioassay records deposited in PubChem by National Center for Advancing Translational Sciences (NCATS).
Only some compounds are listed: those with a hit (about 19% of all), similar ones and a draw of the others.
DT40 TDP1 no CPT = qHTS for Inhibitors of human tyrosyl-DNA phosphodiesterase 1 (TDP1): qHTS in cells in absence of CPT. Potency, µM (top dose mostly 46.2 µM), without a hit: at the highest dose activity change, negative = growth inhibition, usual class: inhibitors. DT40 Tdp1-/- hTDP1 cells, no CPT, ATP luminescence, 48 h. actives 15% (n = 420,000); also: potency is read from the fitted curve at half-maximal effect; % is scaled to controls: 0 for no effect and ±100 for the full control effect; nearly all actives have a fitted effect of over 55% in size
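Chicken DT40 Tdp1-/- cells complemented with human TDP1, screened without camptothecin (DMSO vehicle only), 400 cells/well. Compounds pin-transferred, cells incubated at 37 °C for at least 48 hr. Growth read as ATP-dependent luminescence (CellTiter-Glo, 30 min at RT).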
HepG2 viability = qHTS for Inhibitors of TGF-b: Cytotox Counterscreen. actives 0.76% (n = 410,000). Potency, µM (titrated, usually from 46.1 µM), inactives show top-dose activity change, negative = cytotoxicity, most hits filed as cytotoxic. AID 588856, 2011. HepG2 CAGA-GFP viability, ATP luminescence, 18 h; also: potency is read from the fitted curve at half-maximal effect
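CellTiter-Glo luminescence gave cytotoxicity after 18 hours at 37 degrees C. The cells were HepG2 CAGA-GFP in 1% FBS DMEM, stimulated with 500 pg/mL TGF-beta after compound addition. %Activity was normalised to no-cell wells (complete cell-killing) and DMSO (no toxicity), and curves were fitted and classified.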
TGFb inhibitor = qHTS for Inhibitors of TGF-b; HepG2 CAGA-GFP TGF-b/SMAD3 reporter, GFP fluorescence, 18 h; TGF-beta stimulated, 500 pg/mL final; Potency, µM (titrated, usually from 46.1 µM), for the others: at the top dose activity, negative = inhibition, actives largely listed as inhibitors; actives 1.2% (n = 410,000); also: potency is read from the fitted curve at half-maximal effect; % is scaled to controls: 0 for no effect and ±100 for the full control effect; nearly all actives have a fitted effect of over 65% in size
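Using HEPG2 CAGA-GFP reporter cells at 1000 cells/well, we pinned test compounds, stimulated with recombinant TGF-beta (500 pg/mL final) and measured total well GFP after 18 h.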
IL-1B inflam inh = qHTS for Inhibitors of Inflammasome Signaling: IL-1-beta AlphaLISA Primary Screen. THP-1 LPS/ATP IL-1B secretion, AlphaLISA, 16 h; stronger effect = lower value. activity change, % at 57.5 µM. actives 4.7% (n = 360,000); in the data active = activity change below about -50%; inconclusive = mostly about -30% to -49%; also: % is scaled to controls: 0 for no effect and ±100 for the full control effect
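Secreted IL-1B measured by AlphaLISA bead assay after 16 h compound exposure of THP-1 cells; compounds (final up to 57.5 uM) added 1 h before LPS (250 ng/mL) and ATP (1.25 mM) stimulation; lower signal means less secretion.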
TDP1 cell CPT = qHTS for Inhibitors of human tyrosyl-DNA phosphodiesterase 1 (TDP1): qHTS in cells in presence of CPT; chicken DT40 Tdp1-/-;hTDP1 cells + 20 nM CPT, ATP luminescence, 48 h; actives 12% (n = 420,000); Potency, µM (doses to about 46.2 µM), for the others: at the top dose activity change, negative = growth inhibition, usual class: inhibitors; also: potency is read from the fitted curve at half-maximal effect; % is scaled to controls: 0 for no effect and ±100 for the full control effect; nearly all actives have a fitted effect of over 55% in size
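Cell growth measured by CellTiter-Glo luminescence after a minimum 48 h, 37 C compound exposure with 20 nM CPT in Tdp1-knockout DT40 cells stably expressing hTDP1, seeded 400/well; qHTS titration format.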
TDP1 block = qHTS Assay for Inhibitors of Tyrosyl-DNA Phosphodiesterase (TDP1) | Tyrosyl-DNA phosphodiesterase 1 (Homo sapiens), Q9NUW8 | recombinant TDP1, AlphaScreen DNA substrate cleavage | Potency, µM (highest dose often 130 µM), without a hit: top-dose activity change, negative = inhibition, hits mostly inhibitors | actives 0.28% (n = 350,000) | AID 485290, 2010; also: potency is read from the fitted curve at half-maximal effect; % is scaled to controls: 0 for no effect and ±100 for the full control effect; nearly all actives have a fitted effect of over 40% in size
Target sequence (Q9NUW8 whole entry, looked up): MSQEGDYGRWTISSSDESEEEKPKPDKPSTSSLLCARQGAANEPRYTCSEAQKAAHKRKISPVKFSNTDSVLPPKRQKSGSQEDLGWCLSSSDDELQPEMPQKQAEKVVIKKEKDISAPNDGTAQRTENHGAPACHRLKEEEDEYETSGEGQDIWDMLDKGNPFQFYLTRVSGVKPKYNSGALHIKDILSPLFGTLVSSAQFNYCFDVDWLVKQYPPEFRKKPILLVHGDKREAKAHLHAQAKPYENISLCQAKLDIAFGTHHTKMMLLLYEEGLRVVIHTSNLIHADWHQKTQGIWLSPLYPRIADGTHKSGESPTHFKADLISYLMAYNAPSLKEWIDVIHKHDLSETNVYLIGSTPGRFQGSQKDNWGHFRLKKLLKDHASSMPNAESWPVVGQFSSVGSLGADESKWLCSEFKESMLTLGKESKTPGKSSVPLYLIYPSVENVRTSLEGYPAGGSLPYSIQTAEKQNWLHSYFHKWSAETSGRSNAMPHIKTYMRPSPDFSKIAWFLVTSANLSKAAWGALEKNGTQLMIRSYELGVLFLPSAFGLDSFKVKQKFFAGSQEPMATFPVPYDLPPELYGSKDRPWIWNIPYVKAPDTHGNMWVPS
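E. coli-derived human Tdp1, 1 nM final. Cpd preinc 15 min RT; substrate 15 nM final, 5 min RT; AS bead mix 10 ug/ml final, 10 min RT. Signal loss = tyrosine-FITC cleavage. No-enzyme wells = max signal.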
Active calls of the source: *; ? = inconclusive; nt = not tested or not shown; [ ] = another dose, or the depositor's remark. Unless noted, calls follow the shape of the dose curve; as a rule, active = well fitted curve in the direction sought with a large enough effect; inconclusive = small, poorly fitted or top-dose-only effect, or another doubt; inactive = no such curve, though single readings can be large; an effect the other way counts as inactive or inconclusive.

SMILES | DT40 TDP1 no CPT | HepG2 viability | TGFb inhibitor | IL-1B inflam inh | TDP1 cell CPT | TDP1 block
CCCCn1c(SCC(=O)Nc2ccc3c(c2)OCO3)nc2c1c(=O)n(C)c(=O)n2C | ? | -2% | ? | -20 | 16µM* | 2%
Cc1ccc(NC(=O)C2CCN(C(=O)c3cnn(-c4ccccc4)c3-n3cccc3)CC2)cc1 | 13µM* | -8% | 11µM* | nt | ? | 3%
O=C(O)c1ccccc1NCc1ccco1 | ? | 0% | -7% | -1 | -19% | -3%
COC(=O)c1ccc(C(=O)OC)c(NC(=O)c2cnn3c(C(F)F)cc(-c4ccccc4)nc23)c1 | ? | 5% | -7% | nt | -9% | 3%
Cc1cccc(CC2C(=O)Nc3ccccc32)c1 (configuration not stated) | 21µM* | -33% | 0% | nt | ? | -2%
O=C(Nc1ccc(Cl)c(S(=O)(=O)N2CCOCC2)c1)c1cc(-c2ccccn2)nc2ccccc12 | 23µM* | -9% | 3% | ? | ? | 0%
CCOc1ccccc1NC(=O)c1c(NC(=O)C(C)Oc2ccc(Cl)cc2)sc2c1CCCCC2 (configuration not stated) | ? | -4% | 6% | nt | -29% | 3%[12.3 µM]
CCC(C)N1C(=O)S/C(=C/c2ccc(N3CCOCC3)cc2C)C1=O (configuration not stated) | 23µM* | -22% | 1% | 0 | 21µM* | 4%
CCN(CC)CCn1c2c(c(SCC(=O)Nc3cccc4ccccc34)nc1=O)CCC2 | ? | -77% | 15% | -90* | -29% | 1%
CC(O)(COc1ccccc1)c1ccc2c(c1)CN(Cc1ccc3nsnc3c1)CCO2 (configuration not stated) | -26% | nt | nt | nt | -2%[9.04 µM] | nt
Cc1ccc(-c2cn3c(n2)sc2cc(C(=O)NCCC4=CCCCC4)ccc23)c(C)c1 | 16µM* | -14% | 0% | nt | 16µM* | -6%
CC(=O)N(O)C/C=C/c1cccc(Oc2ccccc2)c1 | nt | nt | nt | nt | nt | 11%
O=C(O)CSCC(=O)NC1CCSC1=O (configuration not stated) | -5% | nt | nt | nt | -11% | nt
COc1ccc(-c2ccc(C(=O)NCc3ccncc3)c3occc23)c(C)c1 | 1.8µM* | -34% | -15% | -29 | 2.1µM* | nt
Cc1cc(OCC(O)CN2CCc3ccccc3C2)ccc1Cl (configuration not stated) | ? | -39% | ? | -62* | -7% | nt
CCCCCCCC1c2c(c(C)c(C)oc2=O)Oc2c(C)c(C)oc(=O)c21 | -15% | 2% | ? | -17 | ? | 6%
COc1cc(C(=O)NNC(=O)COc2cccc(F)c2)ccc1OCC(=O)N1CCOCC1 | 12% | -1% | -4% | 3 | 1% | 1%
O=c1c2cnn(-c3ccccc3)c2nc(-c2cccs2)n1-c1cccc(Cl)c1 | 9.2µM* | -2% | ? | -2 | 15µM* | -4%
Cc1ccc(-c2nnc(Nc3cccc(Br)c3)c3ccccc23)cc1S(=O)(=O)N1CCCCC1 | -24% | -14% | -10% | nt | -25% | 3%[2.28 µM]
COc1ccc2c(c1)CC(C(=O)Nc1cc(OC)c(OC)c(OC)c1)CO2 (configuration not stated) | ? | 4% | -7% | nt | ? | 4%
CCn1c2ccccc2c2nnc(SCC(N)=O)nc21 | -1% | 0% | -3% | 6 | -2% | 4%
COCCNC(=O)c1ccc(CSc2nc3ccncc3n2Cc2ccccc2)cc1 | -24% | -2% | -2% | nt | -3% | 0%
CC(C)c1ccc(NC(=O)CCNC(=O)Cn2cnc3ccccc3c2=O)cc1 | -12% | 7% | 8% | 41 | 2% | 4%
CCC1=NN(C(=O)Cc2ccc(OC)cc2)C(O)(C(F)(F)F)C1 (configuration not stated) | 21µM* | -6% | -1% | 10 | 29µM* | -2%
CC(C)=CCC/C(C)=C/C=O | nt | nt | nt | nt | nt | 10%
SMILES | DT40 TDP1 no CPT | HepG2 viability | TGFb inhibitor | IL-1B inflam inh | TDP1 cell CPT | TDP1 block
C#C[C@@]1(O)CC[C@@H]2[C@@H]3CCC4=C(CCC(=O)C4)[C@H]3CC[C@]21C | nt | nt | nt | nt | nt | 10%[21 µM]
O=C(CSc1ccncc1)NCC1Cc2cccc(-c3cncnc3)c2O1 (configuration not stated) | -27% | nt | nt | nt | ? | nt
COc1ccc(C(=O)Nc2nc(-c3nnn(-c4cc(OC)ccc4OC)c3C)ns2)cc1 | 16µM* | 3% | -18% | nt | 16µM* | 5%
O=C(NCc1nnc(SCC(=O)N2CCCCCC2)o1)c1ccccc1F | 14% | 1% | 0% | 5 | 9% | 3%
Cc1ccc2cc(CN(C(=O)c3cccc(Cl)c3)c3ccccc3)c(=O)[nH]c2c1 | 18µM* | 3% | 6% | nt | 12µM* | 7%
CC#CC(=O)N1CCC(C(=O)Nc2ccc(Oc3ccccc3)nc2)CC1 | ? | -18% | -17% | -13 | ? | 1%
O=C(c1ccc(N2CCC(NCCCn3ncc4ccccc43)CC2)cc1)N1CCOCC1 | -13% | nt | nt | nt | 7%[9.04 µM] | nt
COc1ccc(S(=O)(=O)N2CCN(CCOc3ccc(Br)cc3)CC2)cc1OC | 15µM* | -46% | ? | -21 | ? | 1%
C/C(=C\C(=O)c1ccc(Cl)cc1)Nc1ccc(Br)cc1 | -28% | -6% | 3% | -50* | -3% | nt
CCn1c2ccccc2c2nnc(SCCCn3c(=O)[nH]c4ccccc43)nc21 | 23µM* | 3% | -2% | 2 | ? | 8%
Cc1ccc(C)c(S(=O)(=O)N2CCN(C(=O)CCc3nc4ccccc4c(=O)[nH]3)CC2)c1 | 21µM* | -15% | -5% | 19 | 21µM* | 1%
CCc1cc(-c2nnn(CCC3COCCO3)c2CC)ccc1-c1cn(CCc2c[nH]c3ccccc23)nn1 (configuration not stated) | 12µM* | -42% | -21% | 13 | 16µM* | nt
